Laboratory results as given in PubChem BioAssay AID488969 (Vanderbilt High Throughput Screening Facility, 2010).
Whole data set: some 110,000 compounds, median “z-score” near -0.1, cut for the highest 2% near 2. Many of the other results were omitted from the sample, so the highest values are more common in it than they were. Calls of active or inactive are those of the source.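 How the source made its calls: active means z-score in the third read window above 3 or below -3; inactive means the rest.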

target: Metabotropic glutamate receptor 8 (Rattus norvegicus) (UniProt P70579); test: rat mGluR8 modulators via GIRK flux, primary screen, cell-based, thallium flux, HTS (AID 488969); details: HEK293 rat mGluR8, GIRK (G protein-gated inwardly rectifying potassium channel) thallium flux, FluoZin2; at 10 µM; stronger effect = higher value; submaximal glutamate (EC20) added with thallium
Sequence (P70579 whole entry, looked up): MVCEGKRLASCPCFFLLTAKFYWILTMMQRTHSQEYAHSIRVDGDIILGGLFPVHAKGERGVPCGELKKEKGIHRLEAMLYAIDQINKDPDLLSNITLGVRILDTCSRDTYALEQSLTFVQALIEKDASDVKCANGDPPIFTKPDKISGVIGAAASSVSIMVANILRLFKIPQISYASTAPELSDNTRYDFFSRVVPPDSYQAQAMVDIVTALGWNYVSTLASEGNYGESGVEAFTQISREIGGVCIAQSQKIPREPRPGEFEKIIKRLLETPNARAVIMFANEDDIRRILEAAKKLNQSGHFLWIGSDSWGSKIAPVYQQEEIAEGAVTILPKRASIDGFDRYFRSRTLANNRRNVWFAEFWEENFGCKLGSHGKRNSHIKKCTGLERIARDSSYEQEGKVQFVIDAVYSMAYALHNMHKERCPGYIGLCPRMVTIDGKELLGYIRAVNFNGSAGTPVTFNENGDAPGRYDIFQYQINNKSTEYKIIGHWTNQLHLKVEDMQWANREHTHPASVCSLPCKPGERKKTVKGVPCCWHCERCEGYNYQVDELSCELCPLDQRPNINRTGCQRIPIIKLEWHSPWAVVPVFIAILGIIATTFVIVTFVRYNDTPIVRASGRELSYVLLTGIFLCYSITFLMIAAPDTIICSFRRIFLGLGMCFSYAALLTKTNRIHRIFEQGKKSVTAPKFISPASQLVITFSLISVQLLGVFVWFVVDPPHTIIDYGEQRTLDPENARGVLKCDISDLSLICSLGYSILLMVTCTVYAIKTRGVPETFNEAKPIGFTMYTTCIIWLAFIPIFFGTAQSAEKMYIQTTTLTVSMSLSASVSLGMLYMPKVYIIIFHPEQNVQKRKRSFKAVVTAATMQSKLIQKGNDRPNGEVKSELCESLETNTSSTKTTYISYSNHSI

Point of comparison: COc1ccc(NC(=O)Cc2coc3cc(C)c(C(C)C)cc23)cc1S(=O)(=O)N1CCOCC1, z-score -0.503. Against it:
- Oc1ccc2ccccc2c1N=Nc1ccccn1 — higher, 2.19
- N/C(=N\OC(=O)Cc1cccc2ccccc12)c1ccccn1 — higher, 0.135
- Oc1c(/C=N/c2ncn[nH]2)ccc2ccccc12 — higher, 0.0888
- Oc1ccc(N=Nc2c(O)ccc3ccccc23)cc1 — higher, -0.0552
- O=C(O)Cc1c(O)ccc2ccccc12 — higher, -0.0548
- CCOc1cc(C2C(C#N)=C(N)OC(C)=C2C(C)=O)cc(Br)c1O (stereo unspecified) — lower, -1.08
- O=C(Nc1ncc2c(n1)-c1ccccc1CC2)c1cccc(Cl)c1 — lower, -0.891
- CCN(c1ccc(NC(=O)COC(=O)CCC(=O)c2ccc(F)cc2)cc1)C(C)C — higher, -0.471
- Cc1cc(C)cc(-n2c(SC(C)C(=O)NCc3ccc4c(c3)OCO4)nc3ccccc3c2=O)c1 (stereo unspecified) — higher, -0.19
- Cc1ccc(-c2ccnc(=S)[nH]2)cc1 — higher, 0.997
- CCc1ccc(-c2ccc(C(=O)C(F)(F)F)[nH]2)cc1 — higher, -0.0177
- Cc1ccc(-c2ccc(C(=O)O)[nH]2)cc1 — higher, 2.4
- O=C1c2ccccc2NC(c2ccc(-c3cccc(Cl)c3)o2)N1O (stereo unspecified) — higher, 2.57
- O=C1c2ccccc2NC(c2ccco2)N1O (stereo unspecified) — higher, -0.422
- Cc1ccsc1C1Nc2ccccc2C(=O)N1O (stereo unspecified) — higher, -0.218
- Cc1nn(C)cc1C1Nc2ccccc2C(=O)N1O (stereo unspecified) — higher, -0.121
- Cc1c(C2Nc3ccccc3C(=O)N2O)cnn1C (stereo unspecified) — higher, 0.189
- O=C1c2ccccc2NC(c2cn[nH]c2-c2ccccc2)N1O (stereo unspecified) — higher, -0.0761
- N#CC1=C(S)N(c2ccccc2)C(c2ccc(-c3cccc(Cl)c3)o2)NC1=O (stereo unspecified) — higher, -0.292
- CC1CCC(NC(=O)Nc2cccs2)CC1 (stereo unspecified) — higher, 0.643
- CCOC(=O)c1c(NC(=O)C2=C(C)NC(=S)NC2c2ccc(F)cc2F)sc(C)c1C (stereo unspecified) — higher, 0.556
- CCCCCCn1c(C)nc2c(c1=O)c1nc3ccccc3nc1n2/N=C/c1ccco1 — higher, 0.218
- CCn1c(SCC(=O)Nc2ccc(C)cc2)nc2nc3c(cc2c1=O)CCCC3 — higher, 0.307
- CCC1(C)Cc2nc3[nH]c(=S)n(-c4ccccc4)c(=O)c3cc2CO1 (stereo unspecified) — higher, -0.0711
- CC1(C)Cc2nc3[nH]c(=S)n(-c4ccccc4)c(=O)c3cc2CO1 — higher, -0.126
- CCn1c(SCc2ccc(Cl)cc2)nc2nc3c(cc2c1=O)CCCC3 — higher, 0.193
- CCn1c(=S)[nH]c2nc3c(cc2c1=O)CCCC3 — higher, 2.31
- CN(C(=O)c1ccncc1)c1nnc(-c2cnccn2)s1 — higher, -0.251
- CCOC(=O)/C(C#N)=C/c1cc2ccccc2nc1Cl — higher, -0.3
- O=C(c1ccco1)N1CCN(S(=O)(=O)c2ccc(Cl)s2)CC1 — higher, -0.0642
- COc1cccc(N(CC(=O)N/N=C(\C)c2cccs2)S(C)(=O)=O)c1 — higher, -0.154
- CC1=C(C(=O)OC(C)C)C(c2cncc(-c3ccc(F)cc3)c2)C(C#N)=C(N)O1 (stereo unspecified) — higher, -0.367
- CCOC(=O)C1=C(C)OC(N)=C(C#N)C1c1cc(F)ccc1F (stereo unspecified) — lower, -2.09
- CCOC(=O)C1=C(C)OC(N)=C(C#N)C1c1cncc(-c2ccc(F)cc2)c1 (stereo unspecified) — higher, 2.92
- Cc1ccc(S(=O)(=O)NC(C)C(c2cccs2)N2CCN(c3ccccc3)CC2)cc1 (stereo unspecified) — higher, -0.115
- Cc1cccc(NC(=O)c2cc(Cl)nc3ccccc23)c1 — higher, -0.228
- Cc1ccc(-c2cc(C(=O)Nc3ccccc3C)c3ccccc3n2)o1 — higher, 0.279
- O=C(NCc1ccccn1)c1cc(-c2ccc(-c3ccccc3)cc2)nc2ccccc12 — higher, -0.368
- CCCOc1ccc(C(=O)NNC(=S)NC(=O)c2cc(-c3ccccc3)nc3ccccc23)cc1 — higher, 0.558
- Cc1ccc(-c2cc(C(=O)Nc3cc(C)on3)c3ccccc3n2)cc1 — higher, -0.321
- O=C(NCc1ccccn1)c1cc(-c2ccccc2)nc2ccccc12 — higher, -0.314
- COc1ccc(C(=O)NNC(=S)NC(=O)c2cc(-c3ccccc3)nc3ccccc23)cc1 — higher, 2.35
- CCCOc1ccc(C(=O)NNC(=S)NC(=O)c2cc(-c3ccc(Cl)cc3)nc3ccccc23)cc1 — higher, -0.0891
- CCNC(=S)NNC(=O)c1cc(-c2cccc(C)c2)nc2ccccc12 — higher, 0.214
- O=C(Cn1cc([N+](=O)[O-])cn1)N1CCc2ccccc21 — higher, 0.0712
- O=C(c1cccs1)c1cn(CC(=O)N2CCc3ccccc3C2)c2ccccc12 — higher, -0.134
- COc1ccc(N2CCN(S(=O)(=O)c3cccc(C(F)(F)F)c3)CC2)cc1 — higher, -0.0298
- CCn1c(SCc2ccccc2Cl)nc2ccccc21 — higher, 0.866

In the case of Oc1c(N=Nc2ccccn2)ccc2ccccc12, the z-score is reported as 13.6 (active).
With O=C1c2ccccc2NC(c2ccc(-c3ccc(Br)cc3)o2)N1O (stereo unspecified) the z-score was 3.36 (active).
In the case of Cc1cc([N+](=O)[O-])ccc1-c1ccc(C2Nc3ccccc3C(=O)N2O)o1 (stereo unspecified), the z-score is reported as 3.53 (active).
For C=CCn1c(=S)[nH]c2nc3c(cc2c1=O)CCCC3, the z-score was 4.15 (active).
In the case of O=C(NC(=S)Nc1ccccn1)c1cc(-c2ccccc2)nc2ccccc12, the z-score is reported as 3.22 (active).
Cc1ccccc1NC(=S)NC(=O)c1cc(-c2ccccc2)nc2ccccc12 was tested, and the z-score was 7.41 (active).
For Cc1cccc(NC(=S)NC(=O)c2cc(-c3ccccc3)nc3ccccc23)c1, the z-score was 5.14 (active).
